Measured values reported in PubChem BioAssay (NCI).
Several values for one entry are separate records, joined by “and”; a condition that tells them apart may be missing. Equal values may be shown once. About 79,000 compounds went through this panel and 15% of them were active in at least one assay; those are over-represented in the sample as a whole. Values without a mark were called inactive. Activity calls are given as the source filed them. Rule as the data show it: active = growth inhibition above about 70%; inactive = the rest.

Key:
[1] = NCI Yeast Anticancer Drug Screen. Data for the rad50 strain (AID 155);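 also: 0% = growth of vehicle-only cultures of the same strain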; conditions: S. cerevisiae rad50 strain growth inhibition, hits give high values; at 50.0 µM unless noted
How it was run: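 Growth of the mutant yeast was measured after compound exposure and referenced to vehicle-treated cultures.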

[2] = NCI Yeast Anticancer Drug Screen. Data for the mec2-1 strain (AID 157); conditions: S. cerevisiae mec2-1 strain, hits give high values; at 50.0 µM unless noted
How it was run: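 Mutant yeast (mec2-1) grown with compound; growth inhibition relative to vehicle control reported.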

[3] = NCI Yeast Anticancer Drug Screen. Data for the sgs1 mgt1 strain (AID 161);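 also: 0% = growth of cultures given vehicle only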; conditions: S. cerevisiae sgs1 mgt1 strain, hits give high values; at 50.0 µM unless noted
How it was run: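 Growth of a repair-deficient yeast mutant was monitored after compound treatment and expressed as inhibition relative to vehicle-treated cultures.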

[4] = NCI Yeast Anticancer Drug Screen. Data for the cln2 rad14 strain (AID 165);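 also: 0% = growth equal to vehicle treated cultures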; conditions: S. cerevisiae cln2 rad14 strain, hits give high values; at 50.0 µM unless noted
How it was run: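 Readout is yeast growth inhibition versus vehicle-treated controls, using a strain with cln2 and rad14 alterations exposed to compound.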

[5] = NCI Yeast Anticancer Drug Screen. Data for the bub3 strain (AID 167); conditions: S. cerevisiae bub3 mutant strain, hits give high values; at 50.0 µM unless noted
How it was run: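 Whole-cell yeast assay. The mutant strain was incubated with compounds, and growth inhibition was determined by comparison with vehicle-treated cells.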

[6] = NCI Yeast Anticancer Drug Screen. Data for the mlh1 rad18 strain (AID 175); conditions: S. cerevisiae mlh1 rad18 strain growth inhibition, hits give high values; at 50.0 µM unless noted
How it was run: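 Genetically defined yeast (DNA repair-deficient) exposed to compounds; growth inhibition determined relative to vehicle.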

SMILES | growth inhibition [1] | growth inhibition [2] | growth inhibition [3] | growth inhibition [4] | growth inhibition [5] | growth inhibition [6]
O=c1c2ccc(Cl)cc2nc2nc(-c3ccccc3)c3cc(Cl)ccc3n12 | 57.6% | 31.2% | 37.4% | 22.9% | 6.3% | 46.5%
Nc1ncnc(Nc2ccc(Cl)cc2Cl)n1 | 5.05% | -11.7% | 5.75% | 1.85% | 5.25% | -7.05%
CCCCCCCCCCCCCCCc1ccc(N)c(OC2OC(CO)C(O)C(O)C2O)c1 (stereo unspecified) | -2.15% and -16.8% | 6.7% and -18.2% | 8.8% and 8.55% | -8.15% and -28.3% | -5.6% and 0.95% | 18.1% and -0.4%
CC(C)(C)OC(=O)CC(NC(=O)OC(C)(C)C)C(=O)NC(C(=O)O)C(O)c1ccccc1 (stereo unspecified) | -19.4% | -24.9% | -15.3% | -22.9% | -9.45% | -28.6%
c1ccc2c(CC3NCCN3)cccc2c1 | -11.3% | -32.2% | -55.2% | 10.8% | -1.4% | -13%
[N-]=[N+]=C(C(=O)CN1CCCC1=O)S(=O)(=O)c1ccccc1 | 10.4% | -6.4% | -6.55% | 9.1% | -2.85% | 16.2%
CCN(CC)C(=O)Oc1cccc(NC(=O)OC)c1 | 16% | 47.2% | 29.4% | 16.1% | 49.2% | 33.4%
CC(=O)Oc1ccc(CCC(=O)O)cc1 | 18.8% | 12.6% | 6.9% | 57.9% | 11.4% | 20.9%
O/N=C/c1ccco1 | 1.2% | -9.85% | 7.75% | -1.15% | -6.55% | 16.1%
OCCCCCSc1ccccc1 | 17.4% | 4.35% | 7.95% | 1.95% | -11.1% | 7.3%
CC(Br)CCCBr (stereo unspecified) | -19.1% | -5.65% | -21.1% | -22.4% | -4.5% | -13.8%
CCOC(=O)C1CC2OC2CC1C(=O)OCC (stereo unspecified) | 0.55% | -36.9% | -15.2% | 12.4% | -1.9% | -33.2%
CCCN(CCC)C(=O)c1ccccc1C | 9.5% | -2% | 6.65% | -14.1% | 18.4% | 2.9%
COc1cc(OC)c(-c2nc3ccccc3c(=O)o2)cc1OC | 4.9% | 1% | -3.65% | 0.9% | -0.75% | 7.75%
C1CCCC(=NN=C2CCCCCCC2)CCC1 | 29% | 21.6% | 13.4% | -16.6% | -10.2% | 14.7%
c1ccc(-c2cn(-c3ccccc3)nn2)cc1 | -1% | -4.5% | -13.7% | -22.9% | -28.8% | 0.6%
Cn1nc2ccc3nccc(N4CCN(CCO)CC4)c3c2n1 | -25.6% | -6.9% | -21.6% | -17.1% | -8.45% | -15%
Cc1ccc(OCc2ccc([N+](=O)[O-])cc2)cc1 | 1.8% | -12.2% | -12.6% | 13.9% | -16.4% | -16.8%
CCOC(=O)c1cc(/C=C/C(C)=C/C(=O)OC)n(C)c1C | 74.5% (active) | 56% | 79.5% (active) | 34.5% | 80.2% (active) | 58.5%
O=C1C=CC(=O)N1c1ccnc(N2C(=O)C=CC2=O)c1 | 21.4% | -1.55% | 6.1% | -7.05% | 11.8% | 10.2%
O=C(Nc1ccccn1)c1ccccc1Cl | 1.1% | 3.1% | -9.5% | 4.2% | -5.9% | 19.3%

SMILES | growth inhibition [1] | growth inhibition [2] | growth inhibition [3] | growth inhibition [4] | growth inhibition [5] | growth inhibition [6]
CC(=O)c1c(C)cc2cc(C)cc(O)c2c1O | 30.9% | 17.9% | 1.4% | 0.6% | 0.4% | 29.9%
Cc1nc2ccccc2c2ccc([N+](=O)[O-])cc12 | 13.5% | 4.45% | 0.25% | -31.1% | -4.6% | 12.3%
COCNC(=S)c1ccc(C(N)=O)nc1C(=O)NC(C)(C)C | 15.8% | 0.4% | 5.6% | -3.3% | -5.8% | 30.6%
CNc1cc(C(C)C)ccc1C | 4.1% | 8.75% | 10.7% | 0.85% | 17.1% | 3.25%
NC1N=Nc2ccccc21 (stereo unspecified) | 0.05% | -5.95% | 13.3% | 4.3% | -1.6% | 41.3%
O=C(O)c1cc(C(=O)O)cc(C(=O)O)c1 | -1.55% | -16.2% | -8.1% | -56.9% | -3.05% | -30.1%
COc1ccc(NC(=S)N/N=C(\C)c2ccccn2)cc1 | 81.5% (active) | 91.8% (active) | 94% (active) | 35.4% | 80.1% (active) | 84.8% (active)
C=CCNc1nc(Cl)nc2c1cnn2C | 13.3% | -3% | -2.95% | -21.3% | 8.55% | -5.15%
C/C(=N/NC(N)=S)c1c(C)[nH]c2ccccc12 | 3.1% | 10.2% | -7.7% | -78.8% | -45% | 0.95%
CCOC(C)C(Nc1ccc(C(=O)O)cc1)C(=O)Nc1ccc(C(=O)O)cc1 (stereo unspecified) | 9.8% | 2% | 4.5% | -29.4% | -5.6% | -10.7%
CCN(CC)C(=O)c1c(Cl)cc(N(CC)CC)oc1=O | -21.7% | -11.8% | -42% | -23.5% | -41.1% | -54.5%
CCN(CC)c1ccc(C(c2ccc(N(CC)CC)cc2Cl)c2cccc3ccccc23)c(Cl)c1 | 24.8% | 19.8% | 30.3% | 36.2% | 22.4% | 7.85%
Brc1ccc(-c2ccccc2)cc1 | 28.8% | 17.8% | 17.2% | 15.1% | 8.9% | 21.4%
O=c1/c(=C/c2ccccc2[N+](=O)[O-])sc2nc3ccccc3n12 | -16.6% | -21.4% | -25.9% | -12.7% | -21.9% | -47.2%
Cn1ncc2c(NC(C)(C)CC(C)(C)C)ncnc21 | 21.1% | 7.95% | 1.05% | 1.55% | 45.4% | 16.8%
COC(=O)N/N=C(/CCCC(=O)Nc1cccc([N+](=O)[O-])c1)C(C#N)c1ccc(CC#N)cc1 (stereo unspecified) | -3.55% | -0.1% | -13.6% | 1.8% | 6.65% | -3.3%
CCn1nc(C)c2c1C(=O)NC(C)C(=O)N2 (stereo unspecified) | -22.6% | -33% | -13.5% | 16.4% | -22.9% | -22.4%
COC(=O)c1ccccc1NC(=O)Nc1ncccn1 | -5.3% | 2.4% | -7.2% | -10.1% | -11.2% | -11.5%
CC(=O)Oc1ccc(N2CC=C(c3ccccc3)CC2)cc1 | -6.7% | -13.5% | -9.75% | -8.35% | -9.45% | -4.45%
NC(N)=N/N=C(\c1ccc(C(F)(F)F)cc1)c1ccc(Cl)c(Cl)c1 | 99.5% (active) | 99.5% (active) | 99.7% (active) | 99.2% (active) | 99.3% (active) | 99.7% (active)
